High-throughput results deposited in PubChem BioAssay by National Center for Advancing Translational Sciences (NCATS).
Shown are actives, neighbours in structure and some others; about 19% of the full set was active somewhere.
ELG1 DNA repair = qHTS screen for small molecules that inhibit ELG1-dependent DNA repair in human embryonic kidney (HEK293T) cells expressing luciferase-tagged ELG1. HEK293T ELG1-luciferase reporter, luminescence, 16 h; DNA damage induced by 5-fluorouridine. Potency, µM (highest dose often 46.1 µM), inactives show at the highest dose activity change, negative = inhibition, usual class: inhibitors. 2.3% of 330,000 active. AID 504467, 2011; further: potency means the concentration at half of the fitted maximal effect; nearly all actives have a fitted effect of over 55% in size
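Luminescence from the luciferase reporter, measured 30 min after ONE-Glo reagent at room temperature, was the read-out. Beforehand, 2,000 cells per well were exposed for 16 hr at 37 °C to 5-fluorouridine together with compound or vehicle.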
TDP1 cell CPT = qHTS for Inhibitors of human tyrosyl-DNA phosphodiesterase 1 (TDP1): qHTS in cells in presence of CPT. chicken DT40 Tdp1-/-;hTDP1 cells + 20 nM CPT, ATP luminescence, 48 h. Potency, µM (highest dose often 46.2 µM), for inactives: at the highest dose activity change, negative = growth inhibition, usual class: inhibitors. 12% of 420,000 active; further: potency means the concentration at half of the fitted maximal effect; nearly all actives have a fitted effect of over 55% in size
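Chicken DT40 Tdp1-/- cells complemented with human TDP1, 400 cells/well, exposed to compounds plus 20 nM camptothecin for at least 48 h at 37 C; viability read as ATP content by CellTiter-Glo luminescence.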
Giardia kill = Small Molecules that selectively kill Giardia lamblia: qHTS | Giardia lamblia trophozoite viability | activity change, % at 7.66 µM, hits read low | 0.15% of 340,000 active | AID 540267, 2011; in the data active means activity change below about -80%; inconclusive means between about -30% and that limit;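 further: parasites exposed to compound for two days anaerobically before the ATP read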
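Killing of trophozoites was scored by loss of ATP luminescence after a 48 hrs anaerobic exposure to compounds at 37 deg C, using 100 cells per well.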
IL-1B inflam inh = qHTS for Inhibitors of Inflammasome Signaling: IL-1-beta AlphaLISA Primary Screen; AID 743279, 2014; THP-1 LPS/ATP IL-1B secretion, AlphaLISA, 16 h; active compounds read low; 4.7% of 360,000 active; activity change, % at 57.5 µM; in the data active means activity change below about -50%; inconclusive means mostly about -30% to -49%
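THP-1 cells pretreated 1 hr with compounds (up to 57.5 uM final), then stimulated with LPS (250 ng/mL final) plus ATP (1.25 mM final); secreted IL-1B measured by AlphaLISA after 16 hr, decreased signal indicating inhibition.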
TDP1 cell noCPT = qHTS for Inhibitors of human tyrosyl-DNA phosphodiesterase 1 (TDP1): qHTS in cells in absence of CPT | DT40 Tdp1-/- hTDP1 cells, no CPT, ATP luminescence, 48 h | Potency, µM (series often up to 46.2 µM), inactives show at the top dose activity change, negative = growth inhibition, usual class: inhibitors | 15% of 420,000 active | AID 686978, 2013; further: potency means the concentration at half of the fitted maximal effect; nearly all actives have a fitted effect of over 55% in size
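Camptothecin absent (DMSO only). Human TDP1-complemented DT40 knockout cells, 400 cells/well, 37 °C for minimum 48 hr; ATP measured via CellTiter-Glo, 30 min dark incubation, luminescence.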
TDP1 inh = qHTS Assay for Inhibitors of Tyrosyl-DNA Phosphodiesterase (TDP1). AID 485290, 2010. recombinant TDP1, AlphaScreen DNA substrate cleavage. 0.28% of 350,000 active. Tyrosyl-DNA phosphodiesterase 1 (Homo sapiens), Q9NUW8. Potency, µM (series often up to 130 µM), inactives show at the top dose activity change, negative = inhibition, actives largely listed as inhibitors; further: potency means the concentration at half of the fitted maximal effect; nearly all actives have a fitted effect of over 40% in size
Target sequence (Q9NUW8 whole entry, looked up): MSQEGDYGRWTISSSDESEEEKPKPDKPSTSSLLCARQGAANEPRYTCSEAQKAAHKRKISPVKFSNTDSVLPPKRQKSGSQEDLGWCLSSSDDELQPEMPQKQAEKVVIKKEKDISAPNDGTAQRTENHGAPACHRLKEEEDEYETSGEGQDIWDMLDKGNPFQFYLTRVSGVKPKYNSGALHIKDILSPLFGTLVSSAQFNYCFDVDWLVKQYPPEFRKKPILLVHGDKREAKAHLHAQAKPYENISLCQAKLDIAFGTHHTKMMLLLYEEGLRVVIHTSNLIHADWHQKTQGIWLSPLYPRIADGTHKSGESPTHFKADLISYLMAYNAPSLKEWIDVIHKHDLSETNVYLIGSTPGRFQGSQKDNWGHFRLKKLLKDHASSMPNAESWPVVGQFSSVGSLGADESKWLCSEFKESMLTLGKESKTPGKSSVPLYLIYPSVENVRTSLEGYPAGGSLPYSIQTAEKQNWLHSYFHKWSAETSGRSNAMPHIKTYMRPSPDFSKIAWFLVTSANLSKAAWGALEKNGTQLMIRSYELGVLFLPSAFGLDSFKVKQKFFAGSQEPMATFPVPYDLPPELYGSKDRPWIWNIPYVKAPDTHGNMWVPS
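Here, a 5' biotin and 3' phosphotyrosine-FITC DNA oligonucleotide reports Tdp1 activity: intact substrate bridges AlphaScreen beads, while cleavage leaves a 3' phosphate and drops signal. All incubations at room temperature.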
The depositor's hits bear a star; i = inactive; ? = inconclusive; nt = no result shown; [ ] = another dose, or the depositor's remark. Unless noted, the call rests on the fitted dose curve; in most records, active means well fitted curve in the direction sought with a large enough effect; inconclusive means small, poorly fitted or top-dose-only effect, or another doubt; inactive means no such curve, though single readings can be large; an effect the other way counts as inactive or inconclusive. On the % scale 0 is the no-effect control and ±100 the full control effect.

SMILES | ELG1 DNA repair | TDP1 cell CPT | Giardia kill | IL-1B inflam inh | TDP1 cell noCPT | TDP1 inh
O=C(COC(=O)c1cccc([N+](=O)[O-])c1)c1ccc(OCc2ccccc2)cc1 | ? | ? | -14 | -12 | 13µM* | 5%
O=C(CSc1nnc(-c2ccco2)n1Cc1ccccc1)NCc1ccccc1 | 21µM* | -30% | 0 | -8 | ? | 7%
Cc1ccc(NC(=O)CN(C)C(=O)Cc2c(Cl)cccc2Cl)cc1 | 5% | ? | -13 | 1 | 16µM* | -7%
O=C(CCc1nc(-c2cccs2)no1)Nc1cccc([N+](=O)[O-])c1 | nt | ? | nt | nt | ? | 3%
CC1Cc2ccccc2N1S(=O)(=O)c1cccc(C(=O)NNC(=O)c2ccccc2F)c1 (centres undefined) | 18% | -18% | -23 | 20 | ? | -1%
O=C1NC[C@@H](CCCCN2C[C@H](Cc3ccccc3)N(CCC3CCCCC3)C(=O)C2=O)N(CCc2ccccc2)C1=O | nt | ? | nt | -51* | ? | nt
O=C(NNC(=O)c1cc(Cl)ccc1O)c1cccs1 | ? | ? | 11 | 29 | 18µM* | 6%[0.0935 µM]
Cc1cccc(Cc2cnc(N3C(=N)SC(C)C3=O)s2)c1 (centres undefined) | ? | ? | -1 | -84* | 18µM* | 11%
O=C(OCCn1c(=S)sc2ccccc21)c1ccccc1 | nt | -5% | -3 | 1 | -25% | nt
O=C(O)C(Cc1ccccc1)N1C(=O)c2c(Cl)c(Cl)c(Cl)c(Cl)c2C1=O (centres undefined) | nt | -11% | -1 | -22 | -6% | nt
O=C(Cc1c[nH]c2ccccc12)NCc1ccc(Cl)cc1Cl | ? | -10% | -6 | 12 | 1% | 4%
COc1cccc(OC)c1C(=O)OCCCOC(=O)c1c(OC)cccc1OC | 21µM* | -27% | 1 | 34 | -27% | 2%
Cc1cccc(NC(=O)c2ccc(Cl)c(S(=O)(=O)N3CCCC3)c2)n1 | ? | -12% | -7 | i | ? | 3%
O=C(NCC1CCCN1S(=O)(=O)c1cccs1)C(=O)Nc1ccc(F)cc1 (centres undefined) | ? | -50% | 15 | -17 | ? | nt
COc1ccc(/C=N/Nc2nc(C)c([N+](=O)[O-])c(N(C)c3ccccc3)n2)cc1OC | 18% | -14% | -9 | 24 | -21% | 4%
CCc1nn(CC(=O)NCc2ccccc2Cl)c(=O)c2cc3ccccc3n12 | nt | ? | nt | nt | ? | 2%
CC(=O)CS(=O)(=O)c1ccc(Oc2ccc(S(=O)(=O)CC(C)=O)cc2)cc1 | -5% | ? | -5 | 7 | ? | 7%
CCc1nn(CC(=O)NCCN2CCN(C)CC2)c(=O)c2cc3c(OC)cccc3n12 | 19% | 4% | 15 | -7 | 0% | 6%
O=C(CSC1=NS(=O)(=O)c2ccccc2N1)NCCc1ccccc1 | 20% | 13% | -10 | 10 | 0% | -12%[0.505 µM]
C[C@@H]1CCC(=O)N(CC[C@H](Oc2ccccc2)c2ccccc2)CC1 | -1% | ? | -13 | -4 | 13µM* | nt
Cc1cc(N2CCN(C(c3ccnc4ccccc34)c3nnnn3-c3c(C)cccc3C)CC2)c2ccccc2n1 (centres undefined) | nt | 6.5µM* | nt | -56* | 4.6µM* | nt
CCNC(=O)C1(C)CCCN1Cc1c(F)cccc1F (centres undefined) | nt | ? | nt | 0 | 16µM* | nt
O=C(COc1ccc(Cl)cc1)Nc1cc2c3c(c1)CC(=O)N3CCC2 | -10% | 21µM* | 2 | 15 | 21µM* | nt
O=C(C(=O)N1CCN(C(=O)OCc2ccccc2)CC1)c1cccs1 | nt | 7% | nt | -17 | ? | nt
